PubChem BioAssay (NCI)
About 83,000 compounds went through this panel and 20% of them were active in at least one assay; those are over-represented in the sample as a whole.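 Interpretation: 100, growth as untreated; towards 0, rising growth inhibition; 0, no net growth; 0 to -100, cell death. Compounds scoring below 10 were considered active.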 Calls of active or inactive are those of the source.

Legend:
Experiment in all cases: NCI-60 one-dose screen, 48 h (100 = growth as untreated, 0 = no growth, -100 = all killed)
Conditions in all cases: 10 µM unless noted
T-47D breast = system: T-47D breast
BT-549 breast = system: BT-549 breast
MDA-MB-435 melanoma = system: MDA-MB-435 melanoma
SW-620 colon = system: SW-620 colon
MCF7 breast = system: MCF7 breast
HCT-116 colon = system: HCT-116 colon
HCC-2998 colon = system: HCC-2998 colon
KM12 colon = system: KM12 colon

Measured: growth

COc1nccnn1
inactive: T-47D breast 107% | BT-549 breast 94% | MDA-MB-435 melanoma 93% | SW-620 colon 101% | MCF7 breast 103% | HCT-116 colon 99.2% | HCC-2998 colon 110% | KM12 colon 95.7%

CCOC(=O)c1c(O)cc(-c2ccccc2)cc1-c1sc(N(C)Cc2ccccc2)nc1Cl
active: HCT-116 colon -85.6%
inactive: T-47D breast 93.5% | BT-549 breast 42.7% | MDA-MB-435 melanoma 101% | SW-620 colon 96.5% | MCF7 breast 94% | HCC-2998 colon 103% | KM12 colon 104%

CC(C)(O)C1CCCN1C(=O)c1ccccc1I (stereo not drawn)
inactive: T-47D breast 85.7% | BT-549 breast 133% | MDA-MB-435 melanoma 93.2% | SW-620 colon 95.4% | MCF7 breast 91.6% | HCT-116 colon 68.9% | HCC-2998 colon 112% | KM12 colon 94.3%

C[C@H]1[C@H](C)CC[C@]2(CO)CC[C@]3(C)C(=CC[C@@H]4[C@@]5(C)Cc6c([nH]c7ccccc67)C(C)(C)[C@@H]5CC[C@]43C)[C@H]12
inactive: T-47D breast 68.3% | BT-549 breast 85.2% | MDA-MB-435 melanoma 90.3% | SW-620 colon 96.2% | MCF7 breast 74.1% | HCT-116 colon 61.5% | HCC-2998 colon 86% | KM12 colon 73.8%

CCCCCCOc1ccc(/C=N/Nc2cc(C)nc3ccc(Br)cc23)cc1
active: T-47D breast -11% | MDA-MB-435 melanoma -87.7% | SW-620 colon -72.5% | MCF7 breast -67% | HCT-116 colon -66.4% | HCC-2998 colon -94.5% | KM12 colon -84.7%
inactive: BT-549 breast 106%

COc1ccc2nc(N=Nc3c(O)ccc4ccccc34)sc2c1
inactive: T-47D breast 27.3% | BT-549 breast 53.3% | MDA-MB-435 melanoma 45.1% | SW-620 colon 35.8% | MCF7 breast 13.9% | HCT-116 colon 26.6% | HCC-2998 colon 45.9% | KM12 colon 32.3%

O=C1NC(=O)C(=Cc2cn(Cc3ccccn3)c3ccccc23)C(=O)N1
inactive: T-47D breast 100% | BT-549 breast 98.8% | MDA-MB-435 melanoma 101% | SW-620 colon 105% | MCF7 breast 87.6% | HCT-116 colon 100% | HCC-2998 colon 105% | KM12 colon 106%

COc1ccc(C(=O)c2cc(C)c(OC)c(C)c2)c(OC)c1O
active: BT-549 breast 8.49% | MDA-MB-435 melanoma -40.3% | HCT-116 colon 1.83% | KM12 colon 7.53%
inactive: T-47D breast 40.2% | SW-620 colon 22% | MCF7 breast 16.1% | HCC-2998 colon 16.8%

O=C(CSc1nc2sc3c(c2c(=O)n1Cc1ccccc1)CCCC3)N1CCN(c2ccccc2)CC1
inactive: T-47D breast 80.9% | BT-549 breast 90.1% | MDA-MB-435 melanoma 101% | SW-620 colon 102% | MCF7 breast 95.5% | HCT-116 colon 85.4% | HCC-2998 colon 103% | KM12 colon 101%

Cc1cccc(Oc2ccc(Nc3ncnc4ccc(NC(=O)CNCCO)cc34)cc2Cl)c1
inactive: T-47D breast 35.7% | BT-549 breast 73.4% | MDA-MB-435 melanoma 55.7% | SW-620 colon 77.9% | MCF7 breast 47.1% | HCT-116 colon 37.2% | HCC-2998 colon 66.8% | KM12 colon 76.8%

COc1c(Cl)cc(Cl)c2ccc(C=C3C(=O)N(C)C(=O)N(C)C3=O)nc12
active: HCT-116 colon -46.6%
inactive: T-47D breast 100% | BT-549 breast 90.4% | MDA-MB-435 melanoma 102% | SW-620 colon 105% | MCF7 breast 94.9% | HCC-2998 colon 101% | KM12 colon 101%

Cc1ccccc1-c1cc(Cc2ccc(F)cc2)c(=O)[nH]n1
inactive: T-47D breast 99% | BT-549 breast 106% | MDA-MB-435 melanoma 119% | SW-620 colon 102% | MCF7 breast 97.9% | HCT-116 colon 78.4% | HCC-2998 colon 119% | KM12 colon 123%

COc1ccc(C(=O)c2cc(C)c(OC)c(C)c2)c(OC)c1N(C(=O)C(Cl)Cl)C(=O)C(Cl)Cl
active: BT-549 breast 5.7% | MDA-MB-435 melanoma -37.5% | HCT-116 colon 4.88% | KM12 colon 5.55%
inactive: T-47D breast 52.4% | SW-620 colon 19% | MCF7 breast 13.4% | HCC-2998 colon 14.7%

COc1ccc(C(=O)c2cc3c(N)c(C(=O)Nc4cccc(Cl)c4C)sc3nc2C)cc1
active: MDA-MB-435 melanoma -6.97% | HCT-116 colon 7.35%
inactive: T-47D breast 40.9% | BT-549 breast 36.9% | SW-620 colon 23.2% | MCF7 breast 19.4% | HCC-2998 colon 17.1% | KM12 colon 10.6%

CCOc1cc(CNc2ccc(N3CCOCC3)c(C(=O)O)c2)ccc1OC
inactive: T-47D breast 103% | BT-549 breast 108% | MDA-MB-435 melanoma 104% | SW-620 colon 98.5% | MCF7 breast 82.2% | HCT-116 colon 119% | HCC-2998 colon 99.9% | KM12 colon 100%

CC1(C)NCCC[C@]2(C)[C@H]3CC=C4[C@@H]5C[C@@](C)(CO)CC[C@]5(C)CC[C@@]4(C)[C@]3(C)CC[C@@H]12
inactive: T-47D breast 57.7% | BT-549 breast 78.5% | MDA-MB-435 melanoma 51.5% | SW-620 colon 74.1% | MCF7 breast 40.7% | HCT-116 colon 21% | HCC-2998 colon 60.5% | KM12 colon 52.8%

Cc1ccc(C2CC(c3cccc(Nc4ccncc4)c3)=NN2c2ccc(Cl)cc2)cc1 (stereo not drawn)
active: T-47D breast -47.9% | MDA-MB-435 melanoma -84.7% | SW-620 colon -46.9% | MCF7 breast -73.4% | HCT-116 colon -80.1% | HCC-2998 colon -93.4% | KM12 colon -89.3%
inactive: BT-549 breast 96.5%

O=C(c1ccccc1)N1N=C(c2ccc(-n3ccc(C(F)(F)F)n3)cc2)CC1c1ccc[nH]1 (stereo not drawn)
inactive: T-47D breast 73.5% | BT-549 breast 116% | MDA-MB-435 melanoma 96% | SW-620 colon 98.9% | MCF7 breast 91.5% | HCT-116 colon 93.7% | HCC-2998 colon 115% | KM12 colon 79.7%

CC(=O)O[C@H]1CC[C@@]2(C)[C@@H](CC[C@@H]3[C@@H]2CC[C@@]2(C)[C@H]3CC[C@]2(O)C(C)=O)C1
inactive: T-47D breast 103% | BT-549 breast 92.5% | MDA-MB-435 melanoma 104% | SW-620 colon 104% | MCF7 breast 105% | HCT-116 colon 99.1% | HCC-2998 colon 96.5% | KM12 colon 107%

COc1ccc(C(=O)c2cc3c(N)c(C(=O)Nc4cccc(OC)c4)sc3nc2C)cc1
active: MDA-MB-435 melanoma -14.3%
inactive: T-47D breast 62.6% | BT-549 breast 45.6% | SW-620 colon 30.1% | MCF7 breast 23.4% | HCT-116 colon 11.1% | HCC-2998 colon 19.5% | KM12 colon 20.9%

COc1cc(C2CC(c3cccc(Nc4ccncc4)c3)=NN2C(C)=O)cc(OC)c1OC (stereo not drawn)
inactive: T-47D breast 85.2% | BT-549 breast 103% | MDA-MB-435 melanoma 18.1% | SW-620 colon 87.8% | MCF7 breast 72.6% | HCT-116 colon 71.2% | HCC-2998 colon 95.1% | KM12 colon 69.5%

CC1NC(=S)NC(=O)/C1=C/c1cc(=O)oc2c1ccc1ccccc12 (stereo not drawn)
inactive: T-47D breast 93.4% | BT-549 breast 87.7% | MDA-MB-435 melanoma 105% | SW-620 colon 95.5% | MCF7 breast 89.9% | HCT-116 colon 91.8% | HCC-2998 colon 105% | KM12 colon 99.6%

CCOC(=O)Oc1c(OC)cc(C(=O)O[C@@H]2C[C@@H]3CN4CCc5c([nH]c6cc(OC)ccc56)[C@H]4C[C@@H]3[C@H](C(=O)OC)[C@H]2OC)cc1OC
inactive: T-47D breast 38.6% | BT-549 breast 77.5% | MDA-MB-435 melanoma 70.9% | SW-620 colon 48.4% | MCF7 breast 83.8% | HCC-2998 colon 68.7% | KM12 colon 39.8%
active: HCT-116 colon 1.57%

O=C(Nc1cccc(C2=NCCN2)c1)c1ccc(OCCCOc2ccc(C(=O)Nc3cccc(C4=NCCN4)c3)cc2)cc1
inactive: T-47D breast 18% | BT-549 breast 35.2% | SW-620 colon 14.8% | KM12 colon 14.2%
active: MDA-MB-435 melanoma -72% | MCF7 breast 0.803% | HCT-116 colon 6.6% | HCC-2998 colon -13.3%

O=C(O)C(/C=C/c1ccco1)=N\Nc1nc(-c2ccc(Cl)cc2)cs1
inactive: T-47D breast 66.6% | BT-549 breast 63.8% | MDA-MB-435 melanoma 45.7% | SW-620 colon 71.5% | MCF7 breast 71.9% | HCT-116 colon 26.3% | HCC-2998 colon 49% | KM12 colon 62.2%

C=C1C(=O)O[C@H]2[C@H]1CC/C(CNC(=O)/C=C/c1ccc(Br)cc1)=C\CC[C@@]1(C)O[C@@H]21
inactive: KM12 colon 36.4%
active: T-47D breast -41.3% | BT-549 breast -59.7% | MDA-MB-435 melanoma -47.8% | SW-620 colon -78.5% | MCF7 breast -66.7% | HCT-116 colon -81.4% | HCC-2998 colon -92.6%

Cc1ccccc1CNc1ccc(N2CCOCC2)cc1
inactive: T-47D breast 106% | BT-549 breast 102% | MDA-MB-435 melanoma 102% | SW-620 colon 98% | MCF7 breast 102% | HCT-116 colon 104% | HCC-2998 colon 105% | KM12 colon 100%

O=S(=O)(NCCCNc1nccc(-c2c(-c3ccc(F)c(O)c3)nc3sccn23)n1)c1ccc(F)cc1
inactive: BT-549 breast 26.7% | SW-620 colon 11.8% | KM12 colon 10.4%
active: T-47D breast -1.88% | MDA-MB-435 melanoma -11.7% | MCF7 breast 4.13% | HCT-116 colon 0.843% | HCC-2998 colon 4.68%

COc1ccc(-c2nc(N/N=C/c3c[nH]c4ccccc34)nc(N3CCOCC3)c2C#N)cc1
inactive: T-47D breast 94.9% | BT-549 breast 97% | MDA-MB-435 melanoma 108% | SW-620 colon 72.6% | MCF7 breast 80.2% | HCT-116 colon 59.8% | HCC-2998 colon 100% | KM12 colon 83.9%

O=C(O)/C=C\C(=O)N1C/C(=C\c2ccccc2Cl)C(=O)/C(=C/c2ccccc2Cl)C1
active: T-47D breast 7.54% | BT-549 breast -57% | MDA-MB-435 melanoma -11.3% | SW-620 colon -50% | MCF7 breast 3.37% | HCT-116 colon -97.2% | HCC-2998 colon -91.8% | KM12 colon -71.9%

O=S(=O)(NCCNc1nccc(-c2c(-c3ccc(F)c(O)c3)nc3sccn23)n1)c1ccccc1
inactive: T-47D breast 68.8% | BT-549 breast 114% | MDA-MB-435 melanoma 34.1% | SW-620 colon 70.4% | MCF7 breast 76.1% | HCT-116 colon 34.3% | HCC-2998 colon 95% | KM12 colon 71.2%
